Assay outcomes from PubChem BioAssay.
Sampled rows, rich in hits. Any-hit rate of the full collection: about 2.3%.
HTR2A ag: activates the mouse 5-HT2A serotonin receptor. P35363. CHO-K1 mHTR2A beta-arrestin complementation, luminescence; percent of 30 µM serotonin response. activation, % at 7.6 µM. 0.66% of 360,000 active. AID 624169;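 active means activation above a run cutoff, the mean activation of all tested compounds plus 3 SD, cut at about 14% in these data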;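 further: 0% = plate median of compound wells and 100% = 30 µM serotonin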
NTR1 ag: activates human neurotensin receptor 1. P30989. NTR1-U2OS beta-arrestin-GFP spot imaging, agonist mode. activation, % at 20 µM. 0.17% of 330,000 active;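 active means activation at or above 40% of the spot to cytoplasm intensity ratio, with at least 20 cells analyzed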;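 further: 0% = DMSO without peptide and 100% = 100 nM NTR1 peptide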
Exocytosis inh: blocks lytic granule exocytosis. 0.66% of 360,000 active. inhibition, % at 10 µM. TALL-104 LAMP-1 surface exposure, flow cytometry; cells stimulated with thapsigargin and PMA;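 active means inhibition above about 55%, limit read from the data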
ABHD5-PLIN5 inh: ABHD5-PLIN5 protein interaction inhibition | inhibition, % at 4 µM | Q00G26+Q8WTS1 | AID 602281 | 0.78% of 360,000 active | Split G. princeps luciferase complementation, luminescence, 4 h;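 active means inhibition above the mean inhibition across every tested compound plus 3 SD, cut at about 22% in these data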;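 further: 0% = DMSO only wells and the 100% control is not disclosed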
B2AR ag: agonists of human beta-2 adrenergic receptor inducing internalization; P07550; Am2.2-beta2AR cells, FAP receptor internalization, flow cytometry; 0.43% of 340,000 active; response, % (test concentration not listed);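 active means response above a set limit, near 3 SD of response in nonfluorescent compounds, cut at about 42% in these data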
Exocytosis CP01: lytic granule exocytosis inhibition; shares compounds with Exocytosis inh; TALL-104 cells, LAMP-1 externalization, flow cytometry; stimulated with PMA plus thapsigargin; inhibition, % at 10 µM; 11% of 1,500 active; in the data active means inhibition above about 60%;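 further: 0% = stimulated vehicle wells and 100% = unstimulated wells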
* hit, by the source's call; . = no result given; ! = not active in a repeat.

SMILES	HTR2A ag	NTR1 ag	Exocytosis inh	ABHD5-PLIN5 inh	B2AR ag	Exocytosis CP01
C[C@H](CO)N1C[C@H](C)[C@@H](CN(C)S(=O)(=O)c2cn(C)cn2)Oc2ccc(NC(=O)Nc3ccccc3)cc2C1=O	3.4	0.8	-1.0	-3.0	1.0	.
Cc1nc2ccccc2c(=O)n1-c1cccc(NC(=O)c2cccs2)c1	-2.7	0.5	3.7	11.8	-3.6	.
COc1ccccc1C1C(C#N)=C(N)N(N(C)C)C2=C1C(=O)CC(C)(C)C2 (configuration not stated)	1.1	-0.6	-6.7	-6.5	-3.8	.
CN1CCN(c2cc(-c3ccccc3)nc3cc(-c4ccc(F)cc4)nn23)CC1	-1.1	14.2	103.4*	10.1	21.4	100.2*
COc1cc2c(cc1OC)CN(c1ccc([N+](=O)[O-])cc1Cl)CC2	-3.1	3.1	69.6*	13.7	-4.4	-8.3
Cc1ccc2nc(-c3ccc(Cl)cc3)c(CC3CCCCC3)n2c1	-0.9	.	-3.1	-8.7	.	.
CCCN(C(=O)CSCc1ccc(Cl)cc1)c1c(N)n(Cc2ccccc2)c(=O)[nH]c1=O	-5.6	0.6	-13.0	0.9	-0.8	.
O=C1C=C(C#Cc2ccc(Oc3ccccc3)cc2)C[C@@H](c2ccc(F)cc2)C1	2.2	.	-1.0	-4.3	.	.
N#CC1=C(N)Oc2cc(N)ccc2C1c1cccc(Br)c1 (configuration not stated)	10.1	3.0	71.8*	-1.1	9.7	-10.8
Cc1ccc(C)c(CN2CCC(CNC(=O)Nc3ccc(Cl)cc3)CC2)c1	-11.2	5.9	65.9*	5.6	16.6	-1.5
COc1ccccc1OCCCCn1ncc2ccc(OC)c(OC)c2c1=O	3.2	-0.3	77.6*	1.7	3.1	-12.0
Cc1cc(NCc2ccccc2)n2ncc(-c3ccccc3)c2n1	0.5	9.5	57.9*	-15.2	-4.1	-10.6
CC(C)NC(=O)N(C)C[C@H]1Oc2ccc(NC(=O)C3CC3)cc2C(=O)N([C@H](C)CO)C[C@@H]1C	8.7	-3.6	78.9*	3.5	-3.2	-4.6
O=C(CNS(=O)(=O)c1c(F)cc(F)cc1Br)OCC(=O)N1CCCC1=O	-0.7	0.8	61.2*	-3.4	2.1	-3.9
CCc1ccc(CNC(=O)CCCn2nc(C)n3ccnc3c2=O)cc1	-2.9	-1.8	-2.0	-3.5	12.8	.
COc1ccc2[nH]c3c(C)c4ccncc4c(C)c3c2c1	-2.8	-0.4	70.2*	3.5	12.5	18.0
COc1ccc(OCC(=O)Nc2ccc3c(c2)nc(CCN2CCCC2)n3C)cc1	-5.1	-1.1	3.0	11.6	8.5	.
CCN1CCN(Cc2ccc(NC(=O)c3ccc(C)c(NC(=O)C[C@@H]4NC(=O)[C@H](Cc5ccccc5)NC4=O)c3)cc2C(F)(F)F)CC1	-4.1	0.0	76.5*!	7.7	1.2	-12.8
CCCCn1c(N2CCC(Cc3ccccc3)CC2)nc2c1c(=O)[nH]c(=O)n2C	0.2	23.9	88.4*	5.7	1.9	4.2
CCOc1cccc2cc(-c3cn4cc(C)ccc4n3)c(=O)oc12	-2.1	-1.0	-2.2	0.2	-6.0	.
O=C(c1ccc2ccccc2c1)C1CCCN(C(=O)c2cccnc2)C1 (configuration not stated)	1.7	1.2	65.8*	5.3	1.4	-3.5
COc1ccc(-c2cc(C(=O)N3CCN(c4ccccc4)CC3)no2)cc1	4.4	9.7	-1.8	-4.6	0.1	.
CC(=O)Nc1ccc(NC(=O)Cc2ccc(S(=O)(=O)N3CCCCC3)cc2)cc1	-3.0	-1.9	-6.6	-8.0	2.7	.
COc1ccc(OC)c(Nc2c3ccccc3nc3ccccc23)c1	-11.8	10.0	67.0*	-11.2	-77.1	-1.9
COc1ccc(/C=C/C(=O)c2ccc(OC)cc2OC)cc1	-2.7	-0.6	2.7	0.0	-7.2	.
O=C(CN1C(=O)C(=O)c2ccccc21)c1ccc(Cl)cc1	3.2	0.7	62.6*	-4.3	3.4	-11.9
CC(/C=N/n1c(-c2ccc(Cl)cc2)n[nH]c1=S)=C\c1ccco1	2.2	1.6	17.8	-1.6	-13.3	.
COc1cc(CN2CCC(C(=O)NCCC(C)C)CC2)ccc1OCc1ccccc1	-9.6	3.4	63.3*	1.4	-8.2	-11.6
Cc1ccc(NC(=O)CCNS(=O)(=O)c2ccc3[nH]c(=O)oc3c2)cc1	5.6	-0.8	-16.5	-5.5	8.0	.
O=C(CN1CCN(Cc2cccc3ccccc23)CC1)NCCc1ccccc1	-9.3	0.8	77.6*	3.4	7.0	-13.3
